About 950 (1.4%) of roughly 69,000 compounds showed an effect of 50% or more. What follows is part of a selection rich in strong results, with near analogues and random picks from the rest.

In the assay the test system is Mycobacterium tuberculosis. Briefly: Cornell M. t heat shock assay. Further: in the data most compounds retested in dose-response had high values. The format is functional, organism-based. Also on record: dose or concentration left out as unconfirmed.
As for `CC(C)CN1CC[C@@H]2[C@H](CC1)N(S(C)(=O)=O)CCS2(=O)=O.O=C(O)C(F)(F)F`, the “Percent Effect” value was determined as -8.964%. To `Cn1nc(CN2CCCCC2)c2c1CN(C(=O)c1cccc(C#N)c1)C2.O=C(O)C(F)(F)F` belongs -14.41%; to `O=C1CCNc2ccc(F)cc2CN1Cc1ccco1`, 32.83%. With `CC(=O)NCCc1cc2nc(-c3ccncc3)ccn2n1` the figure was 1.137%; with `CCN1CC[C@@H]2OC[C@H](C(=O)NCc3cccs3)C[C@@H]2C1`, 64.41%; with `O=C(O)C(F)(F)F.O=C1CO[C@@H]2CN(CC3CCOCC3)C[C@H]2N1CC1CC1`, -5.405%. To `Cl.Cl.c1cncc(OC[C@@H]2CCC[C@@]23CNCCO3)c1` belongs -0.8406%; to `Cc1csc(C(Cc2ccsc2)NC(=O)Cn2cccnc2=O)n1` (stereo not drawn), -16.84%. As for `CNC(=O)c1ccc(Cn2ccnc2S(C)(=O)=O)cc1`, the “Percent Effect” value is 3.305%. `O=C(N1CCCC1)N1CCC[C@]2(C[C@@H](Oc3ncccc3F)CO2)C1.O=C(O)C(F)(F)F`: the “Percent Effect” value is -4.547%. With `CN(C)CCOCc1nnc2n1CCN(Cc1ccoc1)CC2.O=C(O)C(F)(F)F.O=C(O)C(F)(F)F` the figure was -36.04%; with `CC1c2ncc(CN3CCN(C)CC3)n2CCN1Cc1ccsc1.O=C(O)C(F)(F)F.O=C(O)C(F)(F)F.O=C(O)C(F)(F)F` (stereo not drawn), -30.83%; with `COC(=O)C1CCN(C(=O)c2nnc3ccc(C)cc3n2)CC1`, 15.86%. To `Cc1ccc(-c2cn[nH]c2C2CCCN(c3nccc(N)n3)C2)cc1` (stereo not drawn) belongs 65.07%.

As to `COc1cc(N2CC[C@@H](O)[C@@H]2Cc2cccnc2)ncn1.O=C(O)C(F)(F)F`, the “Percent Effect” value turned out to be 0.6687%. With `O=C(O)C(F)(F)F.O=C(O)C(F)(F)F.c1cnc(N2C[C@H]3CN(CC4CCOC4)C[C@H]3C2)nc1` (stereo partly drawn) the figure was -39.47%; with `Cc1ccccc1N1CCN(c2nc(N(C)C)nc3c2CCNC3)CC1`, 99.74%.

In the case of `O=C(O)C(F)(F)F.O=C(O)C(F)(F)F.O=C1CC[C@]2(CC[C@@H](NCc3cccnc3)CC2)N1Cc1ccccc1`, the “Percent Effect” value is recorded as -11.79%. With `O=C(O)C(F)(F)F.O=C(O)C(F)(F)F.O=C1CO[C@@H]2CN(Cc3ccsc3)C[C@H]2N1Cc1ccncc1` the figure was 1.203%; with `Cl.O=C(CCC1CCCC1)N1CCCC(c2ncc3c(n2)CCNC3)C1` (stereo not drawn), -5.492%. With `O=C(O)C(F)(F)F.O=C(O)C(F)(F)F.O=C(O)C(F)(F)F.c1ccc(CN2CCC3(CC2)CCN(Cc2cccs2)C3)nc1` the figure was -44.21%; with `Cc1ccc(CN(CCCn2ccnc2)Cc2cnc(N(C)C)nc2)s1.O=C(O)CC(O)(CC(=O)O)C(=O)O`, -30.9%; with `CC(=O)Nc1nc(-c2ccccc2)c[nH]1`, -15.03%. `O=C(O)C(F)(F)F.O=C1COC2(CCN(C(=O)C3CC=CC3)CC2)CN1Cc1cccnc1`: the “Percent Effect” value stood at -29.72%. With `CC(=O)Nc1nc(CN2CCCC2Cn2cncn2)cs1` (stereo not drawn) the figure was -13%; with `CN(C)c1cccc(CNC(=O)Nc2ccc3[nH]nnc3c2)n1`, -8.207%. To `CS(=O)(=O)CCC(=O)Nc1nccn1Cc1ccccc1Cl` belongs 51.39%; to `CCC(C)NC(=O)Cn1ccc2c(C)nn(CC)c2c1=O` (stereo not drawn), -10.24%; to `Cc1cc(CN2C[C@H]3CC[C@@H]2CN(C2Cc4ccccc4C2)C3)on1`, 16.59%. To `CC(C)COc1ccccc1C(N)CC(C)C` (stereo not drawn) belongs -26.57%.

As for `COc1ccc(CN(Cc2ccccn2)Cc2cncn2C)cc1.O=C(O)CC(O)(CC(=O)O)C(=O)O`, the “Percent Effect” value was 72.33%.

As for `Cn1ccnc1C(NCc1csc(Br)c1)c1ccccc1` (stereo not drawn), the “Percent Effect” value is given as 103.5%.

For `Br.Cc1cccc(N(CC(=O)c2ccccc2)C2=NCCCCC2)c1`, the “Percent Effect” value is 15.52%. To `Cc1ccc2[nH]c(CN(C)Cc3ccccc3C(=O)O)nc2c1` belongs -3.354%. To `NCC1CCCN(c2nc(-c3ccccc3)nc3c2CCNCC3)C1` (stereo not drawn) belongs 69.25%; to `CC1CCN(C(=O)[C@@H]2C[C@@H]3CCN(Cc4nccs4)C[C@H]3O2)CC1.O=C(O)C(F)(F)F`, 11.99%; to `Cc1nc[nH]c1CN(Cc1ccccc1F)C1CC(C)(C)NC(C)(C)C1.O=C(O)CC(O)(CC(=O)O)C(=O)O`, -2.69%. Turning to `Cc1ccc(C(=O)N2CC3(CCNCC3)c3cc(Cl)ccc32)cn1.O=C(O)C(F)(F)F.O=C(O)C(F)(F)F`, the “Percent Effect” value is 1.032%. As for `COCCn1cncc1CN1CCCC(C(=O)Cc2ccccc2)C1` (stereo not drawn), the “Percent Effect” value is 2.668%. Consider `C[C@H](NC(=O)OC(C)(C)C)c1nnc(S(=O)(=O)Cc2cccc(F)c2)o1`, for which the “Percent Effect” value is on record as -6.703%. With `Cn1c2c(ccc1=O)CCN(Cc1ccoc1)CC2.O=C(O)C(F)(F)F` the figure was -16.65%; with `CCCn1cc(NC(=O)c2cccc(CN3CC=CC3)c2)nn1`, -7.923%. For `Nc1ncccc1CN1C[C@@H]2CC[C@H](C1)N(CC1CC1)C2=O`, the “Percent Effect” value was -11.72%. Regarding `Cc1ccc(-n2cccn2)cc1S(=O)(=O)N1C[C@@H]2CC[C@H](C1)N(C)C2`, the “Percent Effect” value worked out at 23.12%.

Turning to `Cc1ccc(N2N=C(C(N)=O)S(=O)(=O)c3cccnc32)cc1`, the “Percent Effect” value is 105.6%.

Regarding `Cc1cc(NCCCNc2cccnc2)n2nc(C)c(C)c2n1`, the “Percent Effect” value turned out to be 90.05%. With `CCC1(CC)Cc2ccccc2-c2nc(NCCO)[nH]c(=O)c21` the figure was -12.78%. With `O=C(NCCNc1ncccn1)C1CCN(C(=O)NC2CC2)CC1`, the “Percent Effect” value is given as 12.93%. With `O=C(C1CCC1)N1CC[C@H](O)[C@@H]1Cc1cccnc1.O=C(O)C(F)(F)F` the figure was 0.09339%; with `COCC(=O)N1CCCC(C)(c2nncn2C)C1` (stereo not drawn), 11.29%.

With `Fc1ccccc1CC1CCN(Cc2cscn2)CC1`, the “Percent Effect” value is reported as -8.017%. With `CCN1CCc2c(sc3c2C(=O)NC(/C=C/c2ccco2)N3)C1` (stereo not drawn) the figure was -25.76%; with `O=C(CN1CCCC1c1nc2cc(F)ccc2[nH]1)NCc1ccccn1` (stereo not drawn), -20.62%. To `O=C1CN(C(=O)c2ccc(F)cc2)CC(O)CN1Cc1cccs1` (stereo not drawn) belongs 62.26%; to `COc1ccc(C(C)=O)cc1CN1CCn2cccc2C1C` (stereo not drawn), 9.9%. On to `CN(Cc1cccnc1)C1CC2(CCN(c3ccccn3)CC2)C1.O=C(O)C(F)(F)F.O=C(O)C(F)(F)F.O=C(O)C(F)(F)F`, for which the “Percent Effect” value was found to be -2.81%. With `O=C(O)C(F)(F)F.O=C(c1cscn1)N1CCc2ncnc(-c3cccnc3)c2CC1` the figure was -9.91%; with `O=C(O)c1cccc(CN2CCCC(c3ccn[nH]3)C2)c1` (stereo not drawn), -8.776%.
